Source: PubChem BioAssay AID435017 (Vanderbilt High Throughput Screening Facility, 2010)
Entries with a potency or affinity are not part of this list. Active and inactive are the calls of the source.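 Rule for the calls: active = compounds with a dose-dependent response across tested concentrations; inactive = the rest.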

biological target: ATP-sensitive inward rectifier potassium channel 1 (Homo sapiens) (UniProt P48048); assay: Kir1.1 channel inhibitor analog potency – cell-based, thallium flux, analog library, SAR follow-up (AID 435017); details: Tet-inducible ROMK, thallium flux fluorescence; series mostly up to 10 µM
Sequence (P48048 whole entry, looked up): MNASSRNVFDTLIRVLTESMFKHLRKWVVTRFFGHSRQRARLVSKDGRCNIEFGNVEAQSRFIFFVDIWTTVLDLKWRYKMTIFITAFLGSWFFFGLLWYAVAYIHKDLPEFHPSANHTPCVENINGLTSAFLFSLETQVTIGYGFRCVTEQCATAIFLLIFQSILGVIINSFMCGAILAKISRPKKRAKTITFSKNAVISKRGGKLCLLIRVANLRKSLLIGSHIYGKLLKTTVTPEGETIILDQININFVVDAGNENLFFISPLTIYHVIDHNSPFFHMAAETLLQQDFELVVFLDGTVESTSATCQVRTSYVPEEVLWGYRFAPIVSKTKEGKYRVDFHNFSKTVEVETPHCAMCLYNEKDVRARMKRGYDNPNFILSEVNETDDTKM

outcome, inactive:
Fc1ccc2nc(COCc3nc4ccc(F)cc4[nH]3)[nH]c2c1
O=[N+]([O-])c1ccc2nc(COCc3nc4ccccc4[nH]3)[nH]c2c1
O=C(Nc1ccc([N+](=O)[O-])cc1)N1CCOCCOCCN(C(=O)Nc2ccc([N+](=O)[O-])cc2)CCOCC1
O=S(=O)(c1ccc(CN2CCOCCOCCN(Cc3ccc(S(=O)(=O)C(F)(F)F)cc3)CCOCC2)cc1)C(F)(F)F
O=C(c1ccc([N+](=O)[O-])cc1)N1CCOCCOCCN(C(=O)c2ccc([N+](=O)[O-])cc2)CCOCC1
CS(=O)(=O)c1ccc(CN2CCOCCOCCN(Cc3ccc(S(C)(=O)=O)cc3)CCOCC2)cc1
O=[N+]([O-])c1cccc(CN2CCOCCOCCN(Cc3cccc([N+](=O)[O-])c3)CCOCC2)c1
Fc1ccc(CN2CCOCCOCCN(Cc3ccc(F)c(F)c3)CCOCC2)cc1F
O=[N+]([O-])c1ccc(CN2CCOCCOCCN(Cc3ccc([N+](=O)[O-])cc3[N+](=O)[O-])CCOCC2)c([N+](=O)[O-])c1
O=[N+]([O-])c1ccc(CN2CCOCCOCCN(Cc3ccc([N+](=O)[O-])cc3Cl)CCOCC2)c(Cl)c1
COCCN(CCOC)Cc1ccc([N+](=O)[O-])cc1
CN(C)S(=O)(=O)c1ccc2nc(COCc3nc4ccc(S(=O)(=O)N(C)C)cc4[nH]3)[nH]c2c1
c1ccc2[nH]c(COCc3nc4ccccc4[nH]3)nc2c1
O=[N+]([O-])c1ccc(S(=O)(=O)N2CCOCCOCCN(S(=O)(=O)c3ccc([N+](=O)[O-])cc3)CCOCC2)cc1
